Hit rate of the full screen: of about 310,000 compounds, about 14,000 (4.5%) showed an effect of 50% or more. Effects have a minus sign here. This is one part of a sample in which strong results are shown more often than they occur.
What follows are molecules tested against human ether-à-go-go-related gene (hERG) potassium channel (human, UniProt Q12809) (assay: primary screen, population patch clamp on CHO cells stably expressing hERG; higher = less effect of the substance).
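Further: peak tail current of the secondary pulse compared with the same well before compound.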

human ether-à-go-go-related gene (hERG) potassium channel, sequence (Q12809 whole entry, looked up): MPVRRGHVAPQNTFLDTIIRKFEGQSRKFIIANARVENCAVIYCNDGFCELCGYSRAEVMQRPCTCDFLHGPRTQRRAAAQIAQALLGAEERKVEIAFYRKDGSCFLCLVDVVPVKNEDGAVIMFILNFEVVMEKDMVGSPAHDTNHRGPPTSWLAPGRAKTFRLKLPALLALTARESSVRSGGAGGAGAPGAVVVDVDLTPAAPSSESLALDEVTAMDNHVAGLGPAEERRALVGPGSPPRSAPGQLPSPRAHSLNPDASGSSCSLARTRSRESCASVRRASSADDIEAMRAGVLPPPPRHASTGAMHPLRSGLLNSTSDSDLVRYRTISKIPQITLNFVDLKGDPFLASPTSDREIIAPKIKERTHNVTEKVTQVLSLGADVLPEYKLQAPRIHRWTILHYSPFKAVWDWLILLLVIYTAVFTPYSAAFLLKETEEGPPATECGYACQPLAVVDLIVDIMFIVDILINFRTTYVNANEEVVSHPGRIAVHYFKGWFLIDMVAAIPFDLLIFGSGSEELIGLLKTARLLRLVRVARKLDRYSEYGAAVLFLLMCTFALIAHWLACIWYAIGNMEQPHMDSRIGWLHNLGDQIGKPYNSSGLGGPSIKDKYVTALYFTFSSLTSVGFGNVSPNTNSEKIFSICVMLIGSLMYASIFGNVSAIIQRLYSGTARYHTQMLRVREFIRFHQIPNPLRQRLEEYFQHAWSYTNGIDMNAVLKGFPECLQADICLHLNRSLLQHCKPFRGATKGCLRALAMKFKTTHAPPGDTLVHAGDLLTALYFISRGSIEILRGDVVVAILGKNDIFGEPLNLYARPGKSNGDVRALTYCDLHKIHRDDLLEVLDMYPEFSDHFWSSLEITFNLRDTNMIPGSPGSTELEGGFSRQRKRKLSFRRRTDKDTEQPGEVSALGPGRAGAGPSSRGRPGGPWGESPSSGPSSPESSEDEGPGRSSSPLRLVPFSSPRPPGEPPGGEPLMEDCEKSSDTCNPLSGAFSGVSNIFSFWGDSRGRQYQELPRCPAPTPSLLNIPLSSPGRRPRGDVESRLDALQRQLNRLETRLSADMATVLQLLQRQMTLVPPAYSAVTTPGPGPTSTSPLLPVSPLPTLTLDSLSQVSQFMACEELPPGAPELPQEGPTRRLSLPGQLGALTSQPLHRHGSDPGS

Structure (SMILES)	hERG current change (%, negative = inhibition) at 10uM [%]
Cc1cc(C)nc(NC(=O)CCC2CCCC2)c1	-4.11
COc1ccc(C(CC(=O)c2ccccc2)S(=O)(=O)c2ccc(C)cc2)cc1 (stereo not shown)	12.8
NCC(O)COCCC12CC3CC(CC(C3)C1)C2 (stereo not shown)	-1.48
O=C1C=CC(=O)N1c1ccc(I)cc1Cl	18.9
COc1cccc(CN(C)C(=O)c2cc(COc3ccc4ncccc4c3)on2)c1	-14.8
CCCCCCCN1CCN=C1N(C)C	-67.7
CCC(=O)NCCNc1nc2cc(C)cc(C)c2cc1C#N	58.1
COC(=O)CNC(=O)c1c(-c2ccccc2Cl)noc1C	-5.68
Cc1cc(NC(=O)c2ccc(Cl)cc2)cc(C)c1OCC(=O)N1CCOCC1	-52.4
COc1ccc(-c2c(C(F)(F)F)oc3cc(OCC(=O)Nc4ccccc4C(F)(F)F)ccc3c2=O)cc1OC	4.91
CCCCn1c(O)c(C(C)=NC(C)c2ccccc2)c(=O)[nH]c1=O (stereo not shown)	-22.3
CC1CCCCN1C(=O)CN1CCC(c2nc3ccc(Cl)cc3[nH]2)CC1 (stereo not shown)	-60.2
COc1ccc(C(=O)CCN2CCCCCC2)cc1.Cl	-20
COc1ccc(N2CCN(CCNC(=O)Nc3cc(Cl)ccc3Cl)CC2)cc1	15.6
COc1ccc(C2=NOC(Cn3nc(C(=O)NCc4ccccc4OC)cc3-c3ccccc3)C2)cc1 (stereo not shown)	-16.2
COCCn1c(=N)c(C(=O)NCCc2ccccc2)cc2c(=O)n3cccc(C)c3nc21	-82.9
CSc1ncc(CN2CCN(C3CCCC3)C(CCO)C2)cn1 (stereo not shown)	-0.478
Cc1nc2ccc(NC(=O)CS(=O)(=O)c3ccc(F)cc3)cc2s1	-7.44
Cc1onc(-c2c(F)cccc2Cl)c1C(=O)Nc1cccc2nsnc12	-20.6
Cc1ccccc1Cn1c(C(C)O)nc2ccccc21 (stereo not shown)	4.7
CCN(Cc1ccncc1)C(=O)c1ccc(Br)o1	1.66
O=C(c1ccc(CS(=O)Cc2cccc(Cl)c2)o1)N1CCN(C2CCCCC2)CC1 (stereo not shown)	-16.5

— article PMC4336329 (PLoS ONE, 2015)
